Experimental findings from PubChem BioAssay (EPA / NIEHS) are described below.

Assay [1] is described as follows: ATG_TGFb_CIS: Attagene CIS-FACTORIAL HepG2 Assay for human Transforming Growth Factor (TGF) (AID 2282967). The conditions noted are these: HepG2 Attagene CIS TGFb reporter, mRNA transcription; actives raise or lower the signal. The procedure, abridged: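 Liver HepG2 line, cis-factorial reporter panel, 24 h dosing. Quantitation: RT-PCR products labeled with 6-FAM, cut with HpaI, resolved by capillary electrophoresis; DMSO-referenced bidirectional analysis.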

Assay [2] in a line: ATG_VDRE_CIS: Attagene CIS-FACTORIAL HepG2 Assay for human Vitamin D Receptor Element (VDRE) (AID 2282968). The conditions noted are these: HepG2 VDRE cis-reporter transcription, actives raise or lower the signal. A digest of the protocol: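 Transiently transfected HepG2 cells carrying cis-regulated reporter transcription units were exposed for 24 h. Reporter mRNA was measured by RT-PCR with fluorescent labelling and capillary electrophoresis, and fitted in both directions against DMSO.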

Assay [3] addresses Estrogen receptor (Homo sapiens) (UniProt P03372). The assay can be described thus: ATG_ERa_TRANS: Attagene TRANS-FACTORIAL HepG2 Assay for human Estrogen Receptor alpha (ERa) (AID 2282970; active = hit-call score of the fitted dose curve at least 0.9, where 1 is the maximum). Conditions: HepG2 Attagene TRANS ERa GAL4 reporter, mRNA. A digest of the protocol: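 HepG2 cells transiently transfected with multiplexed GAL4-UAS reporter units; ERa activity read via exogenous chimeric NR-Gal4 protein. After 24 hour compound exposure, reporter mRNA measured by RT-PCR with 6-FAM labelling and capillary electrophoresis; gain-of-signal fitted relative to DMSO.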

The target of assay [4] is X-box-binding protein 1 (Homo sapiens) (UniProt P17861). The assay can be described thus: ATG_Xbp1_CIS: Attagene CIS-FACTORIAL HepG2 Assay for human X-box Binding Protein 1 (XBP1) (AID 2282972). The conditions noted are these: HepG2 XBP1 cis-element reporter, Attagene multiplex; actives raise or lower the signal. A digest of the protocol:
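HepG2, transient MRTU transfection (cis-promoter driven), 24 h compound exposure. Total RNA → oligo(dT) RT → PCR → 6-FAM labeling → HpaI cut → CE. Bidirectional fit vs DMSO.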

A short description of assay [5]: ATG_M_19_TRANS: Attagene TRANS-FACTORIAL HepG2 Assay for M19 Transcription Factor (Internal Marker) (AID 2282974; active = hit-call score of the fitted dose curve at least 0.9, where 1 is the maximum). Conditions: HepG2 Attagene TRANS-FACTORIAL M19 internal marker reporter. The procedure, abridged:
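Using RT-PCR and capillary electrophoresis, reporter mRNA from transiently transfected human HepG2 cells was quantified following 24 h exposure; activity was fitted in the positive direction against DMSO.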

The target of assay [6] is Steroid hormone receptor ERR1 (Homo sapiens) (UniProt P11474). Briefly: ATG_ERRa_TRANS: Attagene TRANS-FACTORIAL HepG2 Assay for human Estrogen-Related Receptor alpha (ERRa) (AID 2282971; active = hit-call score of the fitted dose curve at least 0.9, where 1 is the maximum). Conditions: HepG2 Attagene TRANS reporter, ERRa transactivation. A digest of the protocol:
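HepG2 cells transiently transfected with multiplexed GAL4-UAS reporter units reading chimeric ERRa-Gal4 activity; 24 h compound exposure. Reporter mRNA measured by RT-PCR, 6-FAM labelling, HpaI digest and capillary electrophoresis; gain of signal fitted versus DMSO baseline.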

In assay [7] the target is Nuclear receptor subfamily 1 group I member 3 (Homo sapiens) (UniProt Q14994). The assay can be described thus: ATG_CAR_TRANS: Attagene TRANS-FACTORIAL HepG2 Assay for human Constitutive Androstane Receptor (CAR) (AID 2282969; active = hit-call score of the fitted dose curve at least 0.9, where 1 is the maximum;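 also: activators raise reporter mRNA above DMSO so AC50 marks induction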). The conditions noted are these: HepG2 Attagene TRANS-FACTORIAL CAR reporter. A digest of the protocol: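 HepG2 cells transiently transfected with GAL4-UAS reporter units; TRANS format reads activity of exogenous chimeric NR-Gal4 protein. After 24 h dosing, reporter mRNA quantified by RT-PCR, 6-FAM labelling and capillary electrophoresis; gain of signal fitted against DMSO.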
Chain of Nuclear receptor subfamily 1 group I member 3 (Homo sapiens) (Q14994 whole entry, looked up, the tested form may be a part): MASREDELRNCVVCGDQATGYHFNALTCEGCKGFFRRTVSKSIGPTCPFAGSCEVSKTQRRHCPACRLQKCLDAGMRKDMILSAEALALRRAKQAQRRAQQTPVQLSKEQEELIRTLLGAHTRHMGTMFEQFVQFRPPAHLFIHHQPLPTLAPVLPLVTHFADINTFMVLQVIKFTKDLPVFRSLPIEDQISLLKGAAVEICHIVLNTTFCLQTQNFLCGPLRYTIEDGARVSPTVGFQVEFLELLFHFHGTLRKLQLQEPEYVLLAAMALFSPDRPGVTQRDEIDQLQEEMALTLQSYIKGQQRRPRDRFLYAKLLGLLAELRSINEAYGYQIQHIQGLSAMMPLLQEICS

Assay [8] in a line: ATG_GAL4_TRANS: Attagene TRANS-FACTORIAL HepG2 Assay for GAL4 (Internal Marker) (AID 2282976; active = hit-call score of the fitted dose curve at least 0.9, where 1 is the maximum). Conditions: HepG2 Attagene TRANS GAL4 internal marker reporter. A digest of the protocol: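 HepG2 cells transiently transfected with multiplexed GAL4-UAS reporter constructs were dosed for 24 h. Reporter mRNA was measured by RT-PCR, 6-FAM primer extension, HpaI digestion and capillary electrophoresis, and gain of signal was fitted relative to DMSO.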

The target of assay [9] is Estrogen-related receptor gamma (Homo sapiens) (UniProt P62508). The assay can be described thus: ATG_ERRg_TRANS: Attagene TRANS-FACTORIAL HepG2 Assay for human Estrogen-Related Receptor gamma (ERRg) (AID 2282977; active = hit-call score of the fitted dose curve at least 0.9, where 1 is the maximum;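 also: hits increase reporter signal over DMSO so potencies reflect activators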). The conditions noted are these: HepG2 Attagene TRANS reporter, ERRg transactivation. A digest of the protocol:
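HepG2 cells transiently transfected with multiplexed GAL4-UAS reporter units driven by chimeric NR-Gal4 proteins; 24 h exposure. Reporter mRNA quantified by RT-PCR, fluorescent labelling, HpaI digestion and capillary electrophoresis; gain of signal vs DMSO.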

The structures appear in SMILES notation. Results filed as inconclusive are left out. Activity calls are given as the source filed them. The calls were made as follows, unless noted: active = hit-call score of the fitted dose curve at least 0.9, where 1 is the maximum; inactive = score below 0.9.

Chain of Estrogen receptor (Homo sapiens) (P03372 whole entry, looked up, the tested form may be a part): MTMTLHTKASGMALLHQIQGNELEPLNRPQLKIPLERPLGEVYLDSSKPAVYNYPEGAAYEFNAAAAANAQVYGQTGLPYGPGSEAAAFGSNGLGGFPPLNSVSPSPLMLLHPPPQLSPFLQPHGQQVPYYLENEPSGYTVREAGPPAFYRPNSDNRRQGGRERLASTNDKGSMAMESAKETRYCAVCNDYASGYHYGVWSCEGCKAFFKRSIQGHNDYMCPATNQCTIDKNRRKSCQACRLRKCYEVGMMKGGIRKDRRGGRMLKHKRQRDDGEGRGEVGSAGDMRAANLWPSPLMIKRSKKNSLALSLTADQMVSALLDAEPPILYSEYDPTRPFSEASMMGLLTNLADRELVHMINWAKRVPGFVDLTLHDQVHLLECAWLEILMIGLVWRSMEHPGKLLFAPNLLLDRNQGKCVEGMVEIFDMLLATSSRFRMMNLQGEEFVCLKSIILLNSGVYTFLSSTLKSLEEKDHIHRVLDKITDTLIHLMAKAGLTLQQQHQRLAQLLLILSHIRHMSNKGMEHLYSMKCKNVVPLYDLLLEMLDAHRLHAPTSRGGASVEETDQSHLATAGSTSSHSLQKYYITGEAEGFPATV
Chain of Steroid hormone receptor ERR1 (Homo sapiens) (P11474 whole entry, looked up, the tested form may be a part): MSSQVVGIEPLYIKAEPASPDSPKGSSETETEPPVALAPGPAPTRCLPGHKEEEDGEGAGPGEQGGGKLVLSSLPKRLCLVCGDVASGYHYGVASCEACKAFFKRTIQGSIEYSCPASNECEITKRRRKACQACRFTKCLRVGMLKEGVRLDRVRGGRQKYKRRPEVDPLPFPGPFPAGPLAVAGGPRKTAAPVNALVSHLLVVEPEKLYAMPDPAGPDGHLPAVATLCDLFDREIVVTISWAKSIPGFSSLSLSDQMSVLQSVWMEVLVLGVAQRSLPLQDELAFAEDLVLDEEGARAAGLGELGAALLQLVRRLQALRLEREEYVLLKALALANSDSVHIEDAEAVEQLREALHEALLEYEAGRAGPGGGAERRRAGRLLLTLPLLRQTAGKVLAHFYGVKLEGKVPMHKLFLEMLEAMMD
Chain of Estrogen-related receptor gamma (Homo sapiens) (P62508 whole entry, looked up, the tested form may be a part): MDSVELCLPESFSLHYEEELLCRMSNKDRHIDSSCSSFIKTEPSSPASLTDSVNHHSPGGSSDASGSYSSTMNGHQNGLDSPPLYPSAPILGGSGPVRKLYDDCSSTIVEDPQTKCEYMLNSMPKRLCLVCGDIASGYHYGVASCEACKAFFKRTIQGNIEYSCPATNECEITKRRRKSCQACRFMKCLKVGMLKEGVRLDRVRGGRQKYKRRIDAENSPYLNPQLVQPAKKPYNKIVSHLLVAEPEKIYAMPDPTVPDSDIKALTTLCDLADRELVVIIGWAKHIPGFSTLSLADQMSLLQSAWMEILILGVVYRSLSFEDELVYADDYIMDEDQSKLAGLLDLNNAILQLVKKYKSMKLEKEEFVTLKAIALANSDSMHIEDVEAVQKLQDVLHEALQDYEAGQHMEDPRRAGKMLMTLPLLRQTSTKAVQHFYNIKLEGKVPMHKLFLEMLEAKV
Chain of X-box-binding protein 1 (Homo sapiens) (P17861 whole entry, looked up): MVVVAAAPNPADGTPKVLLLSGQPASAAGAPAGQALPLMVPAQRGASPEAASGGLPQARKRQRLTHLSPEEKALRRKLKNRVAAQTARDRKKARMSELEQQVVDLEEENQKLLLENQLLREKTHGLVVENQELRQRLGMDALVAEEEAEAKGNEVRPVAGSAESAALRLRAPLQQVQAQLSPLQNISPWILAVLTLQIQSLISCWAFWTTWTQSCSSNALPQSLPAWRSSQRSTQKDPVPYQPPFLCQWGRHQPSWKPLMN

Turning to `CCCCN(CC)C(=O)SCCC`, the result in assay [1], in assay [2], in assay [4] and in assay [5] was inactive. Also, in assay [3], the AC50 (commonly the midpoint of the concentration-response curve, whichever way the signal moves) was 100 µM (active).
Take `Nc1ccc(Sc2ccc(N)cc2)cc1`: the compound was called inactive in assay [1], in [6], in [4] and in [5]. For the same compound, the AC50 was 62.9 µM (active) in assay [2] and 7.99 µM (active) in assay [3].
For the compound `c1nc[nH]n1`, the compound was classed as inactive in [1], in assay [2], in assay [7] and in [4]. Further, the half-maximal activity concentration (AC50) in assay [3] was 24.8 µM (active).
As to `CC(Cl)CN(C)C` (stereo not drawn), the call in assay [1], in assay [2], in assay [3], in [4] and in [5] was inactive.
Regarding `Cc1ccc(N)cc1N`, the compound was called inactive in assay [1], in [2], in [3], in assay [4], in [8] and in [9].
With `O=C(O)C1C(C(=O)O)C2(Cl)C(Cl)=C(Cl)C1(Cl)C2(Cl)Cl` (stereo not drawn), the result in [1], in [3] and in assay [4] was inactive.
For the compound `O=C(O)C(F)(F)OC(F)(F)C(F)(F)OC(F)(F)C(=O)O`, the compound was classed as inactive in assay [1], in assay [2], in assay [3], in assay [6] and in assay [4].
With `CC(C)(C)N(NC(=O)c1ccc(Cl)cc1)C(=O)c1ccccc1`, the compound was classed as inactive in assay [1], in [2], in assay [3], in assay [4] and in [8].
In the case of `ClC1=C(Cl)C2(Cl)C3C(Cl)C(Cl)CC3C1(Cl)C2(Cl)Cl` (stereo not drawn), the call in [1] and in [4] was inactive. In addition, the AC50 in assay [2] was 3.76 µM (active); in [3], 13.4 µM (active).
In the case of `CC(C)(C)OOC(C)(C)C`, the call in assay [1], in assay [4], in assay [5] and in [8] was inactive.
`CC1=C(C(=O)Nc2ccccc2)S(=O)(=O)CCO1`: the outcome in assay [1] and in assay [4] was inactive. In assay [2], the AC50 is 9.33 µM (active).
Turning to `O=C(O)C(F)(F)OC(F)(F)C(F)(F)OC(F)(F)F`, the result in [1], in assay [2], in assay [3], in assay [6], in assay [4] and in assay [5] was inactive. For the same compound, the compound was classed as inactive in assay [8] and in [9].
`CCOC(=O)c1ccccc1N`: the call in assay [1], in assay [2], in assay [3] and in [4] was inactive.
For the compound `CC(=O)c1ccc(-c2ccccc2)cc1`, the compound was called inactive in [1], in [7] and in assay [4]. For the same compound, the results for the AC50 in assay [2] and in [3] were 32 µM (active) and 6.19 µM (active), respectively.
`CCOP(=S)(OCC)SCSc1ccc(Cl)cc1`: the outcome in assay [1], in assay [7], in assay [4] and in assay [5] was inactive. In addition, the AC50 was 5.83 µM (active) in [2] and 3.48 µM (active) in assay [3].
For `O=c1[nH]c2ccccc2c(=O)o1`, the result in assay [1], in assay [2], in assay [7], in assay [3], in [4] and in assay [8] was inactive.
With `Cc1ccc([N+](=O)[O-])cc1C`, the compound was called inactive in [1], in [2], in assay [3], in [4], in assay [5] and in [8].
Take `c1ccc2c(c1)Nc1ccccc1S2`: the compound was classed as inactive in assay [1], in assay [6], in assay [4], in assay [5], in [8] and in assay [9]. Also, the AC50 in assay [3] was 11.7 µM (active).
On to `CC1(C)CN=C(NN=C(/C=C/c2ccc(C(F)(F)F)cc2)/C=C/c2ccc(C(F)(F)F)cc2)NC1`, for which the results for the AC50 in [1] and in assay [3] were 11.1 µM (active) and 4.59 µM (active), respectively. The compound was called inactive in assay [2], in [4] and in assay [5].
Take `O=P(OCC(Br)CBr)(OCC(Br)CBr)OCC(Br)CBr` (stereo not drawn): the compound was classed as inactive in [1] and in assay [3]. In addition, the half-maximal activity concentration (AC50) in [4] was 8.88 µM (active).
As for `CC(=O)CCc1ccc2c(c1)OCO2`, the call in assay [1], in [7], in assay [3], in assay [4], in [8] and in assay [9] was inactive.
On to `Nc1ccc(Cl)cc1`, for which the call in assay [1], in assay [3], in assay [4], in assay [5] and in assay [8] was inactive.
For `CC(Cc1ccc(OCC(=O)O)cc1)NCC(O)c1csc(C(F)(F)F)n1` (stereo not drawn), the compound was called inactive in assay [1], in [2], in assay [4], in [5], in assay [8] and in assay [9].
With `O=[N+]([O-])c1ccccc1`, the compound was called inactive in [1] and in assay [4]. Moreover, in [3], the AC50 was 19.8 µM (active).
Regarding `N#C/C=C/c1ccccc1`, the compound was classed as inactive in [1], in assay [2], in assay [7] and in [4].
Take `CCCN(CCC)c1c([N+](=O)[O-])cc(C(C)C)cc1[N+](=O)[O-]`: the call in assay [1], in assay [2], in assay [3], in assay [4] and in assay [5] was inactive.
As to `CCCCc1ccc(O)cc1`, the call in assay [1], in [4], in assay [5] and in assay [8] was inactive. For the same compound, the AC50 in assay [3] is 4.66 µM (active).
Turning to `CCCCc1ccccc1`, the call in assay [1], in assay [2], in assay [3], in [4] and in assay [5] was inactive.
As for `O=C(O)C(Cl)Cl`, the compound was called inactive in assay [1], in assay [4] and in assay [8].
For `O=C(O)C(F)(F)C(F)(F)C(=O)O`, the compound was called inactive in assay [1], in assay [2], in assay [7], in assay [3], in assay [4] and in assay [5]. The outcome in assay [9] was inactive.
With `O=P(Oc1ccccc1)(Oc1ccccc1)Oc1ccccc1`, the compound was called inactive in assay [1], in [7], in [3], in assay [5] and in assay [8]. Also, the values for the half-maximal activity concentration (AC50) in [2] and in assay [4] were 7.17 µM (active) and 49.4 µM (active), respectively.
In the case of `O=P1(N(CCCl)CCCl)NCCCO1` (stereo not drawn), the call in assay [1], in assay [2], in assay [6], in assay [4] and in assay [8] was inactive. Besides, the half-maximal activity concentration (AC50) in assay [3] was 17 µM (active).
For the compound `OCC1CO1` (stereo not drawn), the outcome in [1], in [2], in assay [3], in assay [4] and in [5] was inactive.
With `C=CC(=O)OCC(CC)(COC(=O)C=C)COC(=O)C=C`, the AC50 is 49.4 µM (active) in [1] and 3.37 µM (active) in [2]. For the same compound, the outcome in assay [3], in assay [6] and in [4] was inactive.
Regarding `CCCCOCCOP(=O)(OCCOCCCC)OCCOCCCC`, the outcome in assay [1], in assay [2], in assay [3], in [4] and in assay [8] was inactive.
